This is part of a sample that, as a whole, favours compounds with a hit. Of some 79,000 tested, about 15% had one in any assay. Values without a mark were called inactive. Rule as the data show it: active = growth inhibition above about 70%; inactive = the rest.

The nature of this assay: NCI Yeast Anticancer Drug Screen. Data for the mec2-1 strain (AID 157). The following applies: S. cerevisiae mec2-1 strain, at 50.0 µM, active compounds read high. The method in brief: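 Readout is yeast growth inhibition, normalised to vehicle-treated controls, in the mec2-1 strain exposed to compound.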
For `c1ccc(-c2c3ccccc3cc3c2ccc2ccccc23)cc1`, the growth inhibition is -12.2%.
The figure for `CCCCCCC(C)(C)NC(N)=O` is 4.4%.
Take `Cc1ncc(N)nc1C`: the growth inhibition was -15.8%.
Turning to `CC(=O)OCc1ccc(C)cc1`, the growth inhibition was 6.6%.
On to `O=C(O)CCc1ccccc1CC(=O)O`, for which the growth inhibition is -9.95%.
The figure for `CC(=O)O[C@H]1C[C@]2(C)C(CCC3O[C@@]32C)[C@@]2(CC(c3ccoc3)OC2O)[C@@H]1C` (some centres not stated) is -16.1%; for `CC1=C(CC2C(=O)N(c3ccccc3)S(=O)(=O)NC2C)C(=O)N(c2ccccc2)S(=O)(=O)N1C` (configuration not stated) it is 4%.
The figure for `O/N=C1/C(=C/c2ccc(F)cc2)CCCC1C(NO)c1ccc(F)cc1` (configuration not stated) is -22.1%; for `COC(=O)N/N=C/c1oc(-c2ccccc2)c(-c2ccccc2)c1[N+](=O)[O-]` it is -12.6%; for `COc1ccc(C2C3=C(CC(C)(C)CC3=O)Oc3cc4c(cc32)OCO4)cc1` (configuration not stated) it is -0.05%.
The same measure for `CN(C)NC(=O)Nc1cccc2ccccc12`: -22.3%; for `CC(C)(C)OC(=O)C1CCC/C1=N/Nc1ccc([N+](=O)[O-])cc1[N+](=O)[O-]` (configuration not stated): -46%; for `CC(C)CCCC(C)CCCl` (configuration not stated): -1.1%.
On to `NC(=O)N/N=C(\Cc1nc2ccc(Cl)cc2[nH]c1=O)C(=O)Nc1ccc(Cl)cc1Cl`, for which the growth inhibition was 11.8%.
Regarding `Cc1[nH]n(C(=N)N)c(=O)c1CCO`, the growth inhibition is 11.6%.
With `CC(=O)OCC1OC(n2cnc([N+](=O)[O-])c2Br)C(OC(C)=O)C1OC(C)=O` (configuration not stated), the growth inhibition was 15.4%.
Consider `CCCCCCCC(CC#N)(CCCCC)CCCCCC` (configuration not stated), for which the growth inhibition was -10.1%.

These data come from PubChem BioAssay (NCI).
